Reference: PubChem BioAssay AID1347075 (National Center for Advancing Translational Sciences (NCATS), 2019)
Out of some 400,000 compounds screened, about 5,500 (1.4%) were called active. Another 9% or so got no clear call; they are omitted. Calls come from the whole dose curve; as a rule, active = well fitted cell-killing curve with a large enough effect; inconclusive = small, poorly fitted or top-dose-only effect, or effect the other way; inactive = flat fitted curve, though single readings scatter. The sample as a whole holds a higher share of actives than the screen did.

assay: qHTS assay for MDR1-selective chemotherapeutics: Primary screen using the parental adenocarcinoma cell KB-3-1; settings: KB-3-1 viability, CellTiter-Glo ATP luminescence, 72 h; series mostly up to 46.1 µM; activity change, negative = cytotoxic: at the top concentration; note: nearly all actives have a fitted effect of over 60% in size
Outline: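 Here the drug-naive KB-3-1 line serves as comparator for MDR sub-line selectivity; cells received compound titrations, 72 h at 37 °C, then CellTiter-Glo readout.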
% is set by controls: 0 for no effect and ±100 for the full control effect; potency is the fitted concentration of half-maximal effect.

| Compound | activity change, negative = cytotoxic | Potency |
| --- | --- | --- |
| CCc1ccc(C(=O)CC2(O)C(=O)N(CCc3ccccc3)c3ccc(Br)cc32)cc1 (centres undefined) | 6.28% (inactive) |  |
| O=c1cc(-c2ccccc2)[nH]c2cc(F)ccc12 |  | 1.64 µM (active) |
| COc1ccc(-c2nc(=N)sn2-c2ccccc2)cc1 | -25.8% (inactive) |  |
| COc1cc(NC(=O)c2ccccc2)c(OC)cc1NC(=O)Cc1ccccc1 | 5.6% (inactive) |  |
| Cc1cc(-c2n[nH]c(=S)n2/N=C/C(Br)=C/c2ccccc2)n[nH]1 |  | 5.8 µM (active) |
| CCc1nc(N2CCN(C(C)=O)CC2)c2c3c(sc2n1)CCCC3 | -2.11% (inactive) |  |
| CCCCCn1c(=O)[nH]c2cc(C(=O)Nc3ccc(F)cc3)ccc2c1=O | -2.16% (inactive) |  |
| COc1ccc(Cc2nc3ccc(C(=O)NCc4ccccc4Cl)cc3o2)cc1 | -13.2% (inactive) |  |
| COc1ccc(-c2cc(C(F)(F)F)nc(SCC(=O)N(C)Cc3ccccc3)n2)cc1OC | -9.14% (inactive) |  |
| Cc1c2cnn(CC(=O)NCc3ccccn3)c(=O)c2c(C)n1Cc1ccc(Cl)cc1 | 9.63% (inactive) |  |
| CCOc1ccc(C(=O)c2cn(Cc3ccc(F)cc3)c3ccc(F)cc3c2=O)cc1 | 10.5% (inactive) |  |
| N#CCSc1nc(-c2ccccc2)nc2ccc(F)cc12 | -4.14% (inactive) |  |
| COc1cccc(Cn2c(SCc3ccc(C(=O)N4CCC(C)CC4)cc3)nc3ccncc32)c1 | 3.38% (inactive) |  |
| CN(C)c1ccc(/C=C/c2c3ccccc3nc3ccccc23)cc1 | 6.58% (inactive) |  |
| CCC(Oc1ccccc1)C(=O)OCC(=O)Nc1c(C)nn(-c2ccccc2)c1C (centres undefined) | -0.205% (inactive) |  |
| COc1cc(Cl)ccc1Nc1ncc(C(=O)N2CCN(c3ccccc3OC)CC2)c2ccccc12 | -1.69% (inactive) |  |
| COc1ccccc1NC(=O)CSC1=Nc2ccccc2C2=NC(CC(=O)NCc3cccs3)C(=O)N12 (centres undefined) | -2.49% (inactive) |  |
| CCc1ccc(OCCCn2c(CCCNC(=O)C3CCCCC3)nc3ccccc32)cc1 | 0% (inactive) |  |
| Cc1cc(-c2ccc(S(=O)(=O)N3CCN(c4cccc(C(F)(F)F)c4)CC3)s2)on1 | -7.84% (inactive) |  |
| C=CCn1nc(C(=O)OCC)cc1-c1sc(NC(=O)c2ccccc2)nc1C | 8.61% (inactive) |  |
| Cn1c(=O)c2c(ncn2CC(=O)Nc2cccc(C(F)(F)F)c2)n(C)c1=O | -2.81% (inactive) |  |
| CN(N=O)c1ccc(C=C2c3ccccc3-c3ccccc32)cc1 | 7.77% (inactive) |  |
| Cc1cccc(NC(=O)c2nc(S(=O)(=O)Cc3ccccc3)ncc2Cl)c1 |  | 5.8 µM (active) |
| CCN(C(=O)c1sc2cc(OC)ccc2c1Cl)c1ccccc1 |  | 20.6 µM (active) |
| CCn1c(=O)c2ccccc2n(CC(=O)N2CCCc3ccccc32)c1=O | -0.819% (inactive) |  |

| Compound | activity change, negative = cytotoxic | Potency |
| --- | --- | --- |
| CCCC1=Nc2cc(C(=O)NCc3ccco3)ccc2Sc2ccccc21 |  | 5.8 µM (active) |
| COc1ccc(-c2nc3ccccc3o2)cc1NC(=O)c1cc([N+](=O)[O-])ccc1N1CCOCC1 | 4.59% (inactive) |  |
| O=C(Nc1ccc2c(c1)CCC2)c1cccc(S(=O)(=O)N2CCN(c3ccc(F)cc3)CC2)c1 | -4.84% (inactive) |  |
| CC(=O)Nc1ccc(NC(=O)CSc2nnc3c4cc(Br)ccc4n(C)c3n2)cc1 | -6.4% (inactive) |  |
| COc1ccc(S(=O)(=O)NCC(c2ccc(N(C)C)cc2)N2CCc3ccccc32)cc1OC (centres undefined) | -19.8% (inactive) |  |
| Cc1ccc(CN2CCC(CNC(=O)c3cnn(-c4ccc(C)cc4)c3C3CCN(C(=O)OC(C)(C)C)CC3)CC2)cc1 |  | 16.4 µM (active) |
| CC(OC(=O)CN1C(=O)c2ccccc2C1=O)C(=O)c1ccccc1 (centres undefined) | 7.26% (inactive) |  |
| CCc1ccccc1NS(=O)(=O)c1ccc2nc(-c3ccccc3)[nH]c2c1 | -4.26% (inactive) |  |
| COc1cc2[nH]c(=O)n(Cc3ccc(C(=O)NCc4ccc(C)cc4)cc3)c(=O)c2cc1OC | -3.55% (inactive) |  |
| CN(C)c1ccc(/C=N\Nc2ccc([N+](=O)[O-])cc2[N+](=O)[O-])cc1Cl | 7.3% (inactive) |  |
| CCc1c(C)nc2c(-c3ccccc3)c(C)nn2c1Nc1ccc(NC(C)=O)cc1 | -2.98% (inactive) |  |
| N#CC1=C(SCc2ccccc2)NC(=O)C(C#N)C12CCCC2 (centres undefined) |  | 11.6 µM (active) |
| COc1ccccc1Cn1c(CO)nc2ccccc21 | -2.97% (inactive) |  |
| O=C(NC1CCN(C(=S)Nc2ccc(Cl)cc2)CC1)C1CCCCC1 | -1.98% (inactive) |  |
| COc1cc(OC)c(OC)cc1/C=C/c1nc2ccccc2c(=O)n1-c1ccc(Br)c(C)c1 | -8.72% (inactive) |  |
| CC(=O)c1cc(-c2ccccc2)[nH]c1N1CCCC1 | 0% (inactive) |  |
| O=[N+]([O-])c1ccccc1S(=O)(=O)Nc1cccc2cccnc12 | 0% (inactive) |  |
| COc1ccccc1NC(=O)C1=C(C)Nc2nc3ccccc3n2C1c1cccs1 (centres undefined) |  | 3.26 µM (active) |
| Cn1ccc2cc(S(=O)(=O)N3CCCC(C(=O)NCc4ccccc4F)C3)ccc21 (centres undefined) | -9.83% (inactive) |  |
| CCOC(=O)C=Cc1ccc(C(=O)OCC)[nH]1 |  | 7.31 µM (active) |
| O=C(CNS(=O)(=O)c1cccs1)N1CCN(c2ccccc2Cl)CC1 | 5.47% (inactive) |  |
| Cc1ccccc1NC(=O)c1ccc(COc2ccc3c(C)cc(=O)oc3c2)cc1 | 4.61% (inactive) |  |
| CCNC(=S)Nc1ccc2c(c1)c(=O)n(C)n2Cc1ccc(Cl)cc1 | -0.0168% (inactive) |  |
| COC(=O)C(C)Oc1ccc2c(-c3cccc([N+](=O)[O-])c3)cc(=O)oc2c1 (centres undefined) | -5.69% (inactive) |  |
| CCOC(=O)c1ccc(NC(=O)Cn2cc(S(=O)(=O)Cc3ccccc3F)c3ccccc32)cc1 | 16.2% (inactive) |  |

| Compound | activity change, negative = cytotoxic | Potency |
| --- | --- | --- |
| Cc1ccc(CS(=O)(=O)c2ncc(Cl)c(C(=O)Nc3nnc(C)s3)n2)cc1 |  | 20.6 µM (active) |
| N#Cc1ccc(C(=O)Nc2nc(-c3cccs3)c(C(=O)C(F)(F)F)s2)cc1 |  | 5.8 µM (active) |
| Cc1cccc(CNC(=O)c2cnc3sc(N4CCCCC4)nn3c2=O)c1 | 5.85% (inactive) |  |
| CCOC(=O)C1=C(CN2CCc3ccccc32)NC(=O)NC1c1ccc(Cl)cc1 (centres undefined) | -23.1% (inactive) |  |
| O=C(NNC(=O)c1cc(S(=O)(=O)N2CCCCC2)ccc1Cl)c1ccccc1O | -19.1% (inactive) |  |
| CN1CCN(c2ccc(NC(=O)c3ccc4c(c3)OCCO4)cc2Cl)CC1 | -15.3% (inactive) |  |
| COc1ccc(C)cc1N(CC(=O)N1CCC(C)CC1)S(=O)(=O)c1ccc(C)cc1 |  | inactive |
| Cc1cccc(-c2nnc(SCC(=O)N3CCCc4ccccc43)o2)c1 | 0.542% (inactive) |  |
| COCCNc1ncnc2c1ncn2[C@H]1CN(Cc2ccc(OC)cc2)C[C@@H](CO)O1 | 0% (inactive) |  |
| CCOc1cc(NC(=O)CCl)c(OCC)cc1NC(C)=O |  | 18.4 µM (active) |
| CC1=C(C(=O)Nc2ccccc2)C(c2ccc(C)cc2)n2nc(SCc3ccccc3C)nc2N1 (centres undefined) | 7.5% (inactive) |  |
| CCOC(=O)c1cc(-c2sc(NC(=O)c3ccccc3)nc2C)n(Cc2ccccc2)n1 |  | 23.1 µM (active) |
| CCN(CC)S(=O)(=O)c1ccc2c(c1)c(=O)c(C(=O)N1CCN(c3cccc(Cl)c3)CC1)cn2C | 5.98% (inactive) |  |
| COc1cccc(CNC(=O)C(=O)NCC(c2cccs2)S(=O)(=O)c2ccccc2)c1 (centres undefined) | -21% (inactive) |  |
| COc1ccc(-n2nnc(-c3nsc(NC(=O)c4ccc(C)c(C)c4)n3)c2C)cc1Cl | 1.71% (inactive) |  |
| COc1ccc(C(=O)NCC(c2ccc(N(C)C)cc2)N2CCc3ccccc32)c(OC)c1 (centres undefined) | -0.938% (inactive) |  |
| Cc1cccc(NC(=O)CSc2ncc(-c3ccccc3)[nH]2)c1C | 4.52% (inactive) |  |
| COc1cc2[nH]c(C)c(CCN3CCN(c4ccccc4)CC3)c2cc1OC | 0% (inactive) |  |
| Cc1ccc(C)c(-n2c(SCC(=O)O)nc3sc4c(c3c2=O)CCCC4)c1 | -7.55% (inactive) |  |
| COc1cccc(CNC(=O)c2nnn(CC(=O)Nc3cc(Cl)ccc3C)c2N)c1 | -2.56% (inactive) |  |
| O=S(=O)(Cc1ccc(Cl)cc1Cl)c1ccc(Cl)cc1 |  | 1.64 µM (active) |
| COc1ccc(CNC(=O)COCc2cc(-c3cccs3)on2)cc1OC | -12.5% (inactive) |  |
| Cc1cc2ccccc2n1CCNC(=O)c1ccc(F)cc1 | -0.098% (inactive) |  |
| CC1CC(C)CN(c2oc(-c3ccc(OCc4ccc(Cl)cc4)cc3)nc2C#N)C1 (centres undefined) | 0% (inactive) |  |
| CN(Cc1ccccc1)c1ccc(/C=C/c2ccnc3ccccc23)cc1 | -20.7% (inactive) |  |

| Compound | activity change, negative = cytotoxic | Potency |
| --- | --- | --- |
| CCOC(=O)c1cc2occc2n1CC(=O)NC1CCC(C)CC1 (centres undefined) | 1.34% (inactive) |  |
| CCN(CC)CCCC(C)n1c2nc(=O)[nH]c(=O)c-2nc2cc(Cl)ccc21 (centres undefined) |  | 6.51 µM (active) |
| Cc1cc(=O)oc2cc(OCC3CC(c4ccccc4Cl)=NO3)ccc12 (centres undefined) |  | 1.3 µM (active) |
| COc1ccc(Cl)cc1NC(=O)CN(C)C(=O)c1ccc2n[nH]nc2c1 | 0.871% (inactive) |  |
| COc1cccc(CNC(=O)c2nnn(CC(=O)Nc3cc(C)ccc3C)c2N)c1 | 6.77% (inactive) |  |
| CCN1CCC(N(Cc2ccc(F)cc2)C(=O)Nc2cc(C)ccc2C)CC1 | -5.29% (inactive) |  |
| CCCSc1nc2sc3c(c2c(=O)n1-c1cccc(Br)c1)CC(C)(C)OC3 | -5.87% (inactive) |  |
| COc1ccc(S(=O)(=O)Nc2ccc3oc(C)c(C(C)=O)c3c2)cc1 |  | 3.26 µM (active) |
| CCCOc1ccccc1C1CC(=O)Nc2cc3c(cc21)OCO3 (centres undefined) |  | 2.59 µM (active) |
| CC(=O)c1cc(NC(=O)c2ccccc2)c(=O)oc1/C=C/N(C)C | 15.8% (inactive) |  |
| O=C(Nc1ccccc1F)c1ccc(S(=O)(=O)N2CCCCCC2)cc1 | -3.4% (inactive) |  |
| Cc1cccc(C(=O)N2CCc3cc(CNC(=O)Cc4ccc(F)cc4)ccc32)c1 | 3.89% (inactive) |  |
| Cc1cccc(N(C)C(=O)c2cc3c(=O)[nH]c4ccc(C)cc4c3s2)c1 |  | 7.31 µM (active) |
| Cc1ccccc1CNC(=O)c1cccc(NC(=O)c2nsc3ccccc23)c1 | -18.2% (inactive) |  |
| CNC(=O)c1cccc2nc3ccccc3nc12 |  | 16.4 µM (active) |
| Cc1cc(NC(=O)COc2ccccc2C#N)no1 | 4.1% (inactive) |  |
| S=c1[nH]c(=S)c2n[nH]nc2[nH]1 | -28.9% (inactive) |  |
| CCOc1ccccc1NC(=O)CN1CCCN(Cc2cccc(Cl)c2)S1(=O)=O | 4.79% (inactive) |  |
| Cc1cc2n(n1)C(c1cc(C(C)(C)C)c(O)cc1O)Nc1ccccc1-2 (centres undefined) | 0% (inactive) |  |
| COc1cccc(C(=O)NC2(C(F)(F)F)C(=O)Nc3c2c(=O)[nH]c(=O)n3-c2ccc(C)cc2)c1 (centres undefined) | 1.04% (inactive) |  |
| Cc1cc(-c2ccc(C)c(S(=O)(=O)N3c4ccccc4CC3C)c2)on1 (centres undefined) |  | 14.6 µM (active) |
| Cc1ccc2c(c1)-c1c(cnn1CC(=O)Nc1ccccc1C#N)CO2 | -1.57% (inactive) |  |
| CCCCCn1c(CCCNC(=O)c2ccccc2OC)nc2ccccc21 | 1.41% (inactive) |  |
| CCOc1ccc(C(=O)c2cn(Cc3ccccc3OC)c3ccc(F)cc3c2=O)cc1 | 22.1% (inactive) |  |
